Source: the supplement of paper PMC10849652
Of roughly 7,900 targets only a part is listed; those with a hit were picked by preference. About 0.6% of all pairs of compound and target were hits.

compound: COC1=CC=C(C=C1)CN2C=CC3=C2C=C(C=C3)C(=O)NO; assay: log2 fold change, soluble protein after heating vs DMSO (PISA); higher = thermal stabilisation; K562 cells, 10 uM, 30 min; active = over 0.2 and 3.5 SD of the protein, either way, in both replicates (recomputed)
Procedure, shortened: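 Quantification of soluble protein used TMTpro 16plex LC-MS/MS, with channel sums equalised. Samples were the supernatant after 21,000xg for 90 min of pooled aliquots from K562 cells (2×10^6 cells/mL) treated with 10 μM compound for 30 min, heated for 3 min over 48°C-58°C, and extracted in PBS with 0.5% NP-40 at 4°C. Values, from duplicates, describe thermal stability against control samples on a log2 fold-change scale.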

Sequence of UniProt Q5JRX3 (Q5JRX3 whole entry, looked up): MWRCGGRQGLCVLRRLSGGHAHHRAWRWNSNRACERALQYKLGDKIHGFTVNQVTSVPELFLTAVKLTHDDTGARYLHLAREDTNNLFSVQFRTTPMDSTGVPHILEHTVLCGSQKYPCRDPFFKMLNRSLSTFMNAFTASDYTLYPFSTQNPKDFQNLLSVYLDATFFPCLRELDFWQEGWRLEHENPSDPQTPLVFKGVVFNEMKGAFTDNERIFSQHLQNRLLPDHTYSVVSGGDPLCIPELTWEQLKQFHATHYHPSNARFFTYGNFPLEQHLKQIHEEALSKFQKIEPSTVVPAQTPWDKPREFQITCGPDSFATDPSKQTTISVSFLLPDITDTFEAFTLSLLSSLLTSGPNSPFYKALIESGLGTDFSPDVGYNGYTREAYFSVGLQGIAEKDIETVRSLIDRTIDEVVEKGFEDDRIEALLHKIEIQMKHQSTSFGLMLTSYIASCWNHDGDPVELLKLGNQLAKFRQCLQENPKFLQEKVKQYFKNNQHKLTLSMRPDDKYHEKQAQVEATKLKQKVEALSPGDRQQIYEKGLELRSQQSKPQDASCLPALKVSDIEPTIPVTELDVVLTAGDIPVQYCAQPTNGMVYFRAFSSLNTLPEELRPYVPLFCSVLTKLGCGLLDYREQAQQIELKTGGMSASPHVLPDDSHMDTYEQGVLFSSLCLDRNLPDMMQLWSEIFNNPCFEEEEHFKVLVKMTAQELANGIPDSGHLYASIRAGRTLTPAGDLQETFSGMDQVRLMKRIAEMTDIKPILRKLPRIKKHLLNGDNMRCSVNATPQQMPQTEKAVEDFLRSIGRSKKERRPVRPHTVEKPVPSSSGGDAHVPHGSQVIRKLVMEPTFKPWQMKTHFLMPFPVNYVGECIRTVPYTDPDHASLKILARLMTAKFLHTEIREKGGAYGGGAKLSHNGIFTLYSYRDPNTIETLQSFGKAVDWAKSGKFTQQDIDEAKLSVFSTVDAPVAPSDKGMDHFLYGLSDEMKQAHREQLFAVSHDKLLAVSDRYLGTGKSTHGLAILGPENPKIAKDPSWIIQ
Sequence of UniProt Q8IZL8 (Q8IZL8 whole entry, looked up): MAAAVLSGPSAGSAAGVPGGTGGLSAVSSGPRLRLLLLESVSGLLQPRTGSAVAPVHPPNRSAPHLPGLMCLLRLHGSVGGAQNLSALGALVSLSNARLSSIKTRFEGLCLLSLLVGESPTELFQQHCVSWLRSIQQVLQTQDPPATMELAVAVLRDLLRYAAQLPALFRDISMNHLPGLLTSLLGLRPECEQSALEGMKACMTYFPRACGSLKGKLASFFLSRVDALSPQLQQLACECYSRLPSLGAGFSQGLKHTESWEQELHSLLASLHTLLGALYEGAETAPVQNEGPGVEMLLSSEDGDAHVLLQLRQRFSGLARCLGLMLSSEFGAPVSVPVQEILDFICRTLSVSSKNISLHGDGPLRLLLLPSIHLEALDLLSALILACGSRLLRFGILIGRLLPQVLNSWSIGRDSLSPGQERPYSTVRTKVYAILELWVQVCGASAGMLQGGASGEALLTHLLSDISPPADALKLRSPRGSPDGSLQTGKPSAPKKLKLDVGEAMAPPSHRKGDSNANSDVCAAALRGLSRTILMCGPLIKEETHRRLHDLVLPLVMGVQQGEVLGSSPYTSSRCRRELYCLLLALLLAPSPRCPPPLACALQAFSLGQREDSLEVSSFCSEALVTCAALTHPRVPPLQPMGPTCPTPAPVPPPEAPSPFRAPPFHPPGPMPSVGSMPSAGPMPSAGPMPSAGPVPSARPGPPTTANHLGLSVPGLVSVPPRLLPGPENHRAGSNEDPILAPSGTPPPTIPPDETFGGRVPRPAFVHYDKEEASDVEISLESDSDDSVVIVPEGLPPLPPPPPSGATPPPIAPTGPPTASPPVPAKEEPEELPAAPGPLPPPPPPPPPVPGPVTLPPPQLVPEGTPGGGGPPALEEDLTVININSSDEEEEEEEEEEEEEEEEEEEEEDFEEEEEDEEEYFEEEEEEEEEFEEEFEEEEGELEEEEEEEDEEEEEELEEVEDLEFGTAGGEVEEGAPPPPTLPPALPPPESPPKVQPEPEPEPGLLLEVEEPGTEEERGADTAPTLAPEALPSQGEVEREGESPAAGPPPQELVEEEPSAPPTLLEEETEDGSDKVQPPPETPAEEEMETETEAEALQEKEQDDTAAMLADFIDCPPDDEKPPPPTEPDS
Sequence of UniProt Q9BRX2 (Q9BRX2 whole entry, looked up): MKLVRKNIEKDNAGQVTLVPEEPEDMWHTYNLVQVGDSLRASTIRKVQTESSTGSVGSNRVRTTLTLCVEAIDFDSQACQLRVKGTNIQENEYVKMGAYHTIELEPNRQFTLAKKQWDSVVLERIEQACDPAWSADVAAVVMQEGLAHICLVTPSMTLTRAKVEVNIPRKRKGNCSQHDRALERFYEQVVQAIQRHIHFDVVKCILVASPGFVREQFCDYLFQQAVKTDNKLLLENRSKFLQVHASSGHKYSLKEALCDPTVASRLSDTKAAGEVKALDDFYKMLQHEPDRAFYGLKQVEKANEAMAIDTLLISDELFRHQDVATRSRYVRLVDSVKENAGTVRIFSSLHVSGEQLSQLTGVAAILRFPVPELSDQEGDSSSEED
Sequence of UniProt P53609 (P53609 whole entry, looked up): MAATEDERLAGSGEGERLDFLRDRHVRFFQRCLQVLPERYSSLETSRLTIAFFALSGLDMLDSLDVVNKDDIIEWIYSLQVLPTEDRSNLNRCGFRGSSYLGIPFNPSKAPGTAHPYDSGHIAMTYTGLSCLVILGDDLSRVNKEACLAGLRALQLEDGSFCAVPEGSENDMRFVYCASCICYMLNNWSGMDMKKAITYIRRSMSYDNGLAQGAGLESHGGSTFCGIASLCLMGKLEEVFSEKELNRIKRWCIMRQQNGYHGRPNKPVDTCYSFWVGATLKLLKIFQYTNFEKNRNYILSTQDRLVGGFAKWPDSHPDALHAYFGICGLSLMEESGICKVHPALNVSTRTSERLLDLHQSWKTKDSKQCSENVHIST
Sequence of UniProt P35227 (P35227 whole entry, looked up): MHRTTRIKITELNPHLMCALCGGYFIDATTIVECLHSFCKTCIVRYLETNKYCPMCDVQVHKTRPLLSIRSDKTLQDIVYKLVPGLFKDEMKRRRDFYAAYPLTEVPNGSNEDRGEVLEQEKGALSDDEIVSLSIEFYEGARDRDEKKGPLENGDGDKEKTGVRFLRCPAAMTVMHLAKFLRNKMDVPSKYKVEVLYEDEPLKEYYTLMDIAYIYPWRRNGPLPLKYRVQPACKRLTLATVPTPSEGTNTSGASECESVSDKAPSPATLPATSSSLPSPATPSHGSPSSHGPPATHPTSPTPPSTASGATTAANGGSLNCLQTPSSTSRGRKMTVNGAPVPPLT
Sequence of UniProt P06454 (P06454 whole entry, looked up): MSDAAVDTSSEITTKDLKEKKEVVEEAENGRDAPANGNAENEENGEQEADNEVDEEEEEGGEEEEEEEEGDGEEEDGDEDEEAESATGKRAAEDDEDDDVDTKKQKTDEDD
Sequence of UniProt P49585 (P49585 whole entry, looked up): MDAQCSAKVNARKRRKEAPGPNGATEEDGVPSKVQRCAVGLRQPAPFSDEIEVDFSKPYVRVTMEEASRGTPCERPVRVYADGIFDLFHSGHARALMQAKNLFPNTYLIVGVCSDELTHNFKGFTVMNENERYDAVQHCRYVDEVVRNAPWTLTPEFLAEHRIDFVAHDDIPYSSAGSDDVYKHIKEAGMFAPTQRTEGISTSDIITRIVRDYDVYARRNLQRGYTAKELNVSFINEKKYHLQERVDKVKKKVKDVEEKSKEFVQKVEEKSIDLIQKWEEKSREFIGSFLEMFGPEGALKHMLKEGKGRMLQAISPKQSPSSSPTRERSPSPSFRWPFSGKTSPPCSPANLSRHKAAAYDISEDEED
Sequence of UniProt Q99541 (Q99541 whole entry, looked up): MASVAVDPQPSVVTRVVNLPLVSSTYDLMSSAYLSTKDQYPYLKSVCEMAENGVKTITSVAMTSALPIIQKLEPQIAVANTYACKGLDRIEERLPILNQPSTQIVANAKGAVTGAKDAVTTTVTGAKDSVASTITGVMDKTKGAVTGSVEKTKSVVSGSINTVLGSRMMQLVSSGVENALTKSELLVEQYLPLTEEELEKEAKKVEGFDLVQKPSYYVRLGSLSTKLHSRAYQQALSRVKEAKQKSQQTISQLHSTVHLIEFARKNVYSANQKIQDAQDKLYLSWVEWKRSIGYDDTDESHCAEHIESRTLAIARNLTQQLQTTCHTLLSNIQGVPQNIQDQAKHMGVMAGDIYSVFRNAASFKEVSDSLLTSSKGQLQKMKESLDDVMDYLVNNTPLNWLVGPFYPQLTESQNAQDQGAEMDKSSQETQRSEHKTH
Sequence of UniProt Q9UKL6 (Q9UKL6 whole entry, looked up): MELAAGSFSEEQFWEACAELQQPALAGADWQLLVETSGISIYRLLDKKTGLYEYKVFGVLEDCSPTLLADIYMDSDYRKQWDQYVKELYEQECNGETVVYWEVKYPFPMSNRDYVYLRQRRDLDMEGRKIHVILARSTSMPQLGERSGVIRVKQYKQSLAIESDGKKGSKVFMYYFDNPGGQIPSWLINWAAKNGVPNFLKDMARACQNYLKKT
Sequence of UniProt Q8NCC3 (Q8NCC3 whole entry, looked up): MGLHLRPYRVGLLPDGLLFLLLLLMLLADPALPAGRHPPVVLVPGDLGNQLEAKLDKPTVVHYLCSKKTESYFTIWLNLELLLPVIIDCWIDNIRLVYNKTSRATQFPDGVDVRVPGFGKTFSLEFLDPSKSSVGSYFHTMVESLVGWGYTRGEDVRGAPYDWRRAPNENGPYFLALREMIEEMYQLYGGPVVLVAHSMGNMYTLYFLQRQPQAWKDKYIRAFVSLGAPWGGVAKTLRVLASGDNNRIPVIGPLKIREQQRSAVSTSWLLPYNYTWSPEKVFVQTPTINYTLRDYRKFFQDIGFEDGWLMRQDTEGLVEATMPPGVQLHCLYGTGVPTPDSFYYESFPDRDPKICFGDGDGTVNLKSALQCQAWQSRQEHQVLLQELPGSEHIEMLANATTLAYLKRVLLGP
Sequence of UniProt Q9Y2Y1 (Q9Y2Y1 whole entry, looked up): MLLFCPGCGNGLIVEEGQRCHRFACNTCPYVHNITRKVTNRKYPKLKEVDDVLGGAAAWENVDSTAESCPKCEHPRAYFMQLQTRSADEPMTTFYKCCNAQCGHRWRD

log2 fold change, inactive:
PPP6R1 (UniProt Q9UPN7) -0.002
PLIN2 (UniProt Q99541) -0.014
PELP1 (UniProt Q8IZL8) -0.096
PCGF2 (UniProt P35227) -0.039
PTPN23 (UniProt Q9H3S7) 0.12
PBK (UniProt Q96KB5) -0.01
POTEI (UniProt P0CG38) 0.033
PDE4DIP isoform 4 (UniProt Q5VU43) 0.113
PSMD2 (UniProt Q13200) -0.036
PPT2 isoform 3 (UniProt Q9UMR5) 0.052
PLA2G15 (UniProt Q8NCC3) -0.041
PRPF38B (UniProt Q5VTL8) -0.004
PELO (UniProt Q9BRX2) 0.001
PIGT (UniProt Q969N2) -0.004
PRKCQ (UniProt Q04759) -0.044
PDCD6IP (UniProt Q8WUM4) 0.105
PRIM2 (UniProt P49643) 0.044
POLR2B (UniProt P30876) 0.034
PIP4P2 (UniProt Q8N4L2) 0.053
PTMA (UniProt P06454) 0.118
POLD3 (UniProt Q15054) 0.002
PCTP (UniProt Q9UKL6) -0.007
PSMC3 (UniProt P17980) -0.035
POLR3K (UniProt Q9Y2Y1) -0.078
PPP2R5C isoform 4 (UniProt Q13362) 0.125
PCYT1A (UniProt P49585) 0.006
PEF1 (UniProt Q9UBV8) -0.009
PITRM1 isoform 2 (UniProt Q5JRX3) -0.097
PURA (UniProt Q00577) -0.336
PPIL1 (UniProt Q9Y3C6) -0.079
PIKFYVE (UniProt Q9Y2I7) 0.03
PNPLA8 (UniProt Q9NP80) -0.061
PNPLA2 (UniProt Q96AD5) -0.089
PGGT1B (UniProt P53609) -0.112
PI4K2A (UniProt Q9BTU6) 0.012
PRPF40A (UniProt O75400) 0.082
POLD1 (UniProt P28340) 0.025
